# Molecular target: NKX2-5 (Homo sapiens, UniProt P52952 125-210, R139K)
# Experiment: PBM; 200 nM protein, PBS
# Details: dsDNA, one strand shown
# Chain of NKX2-5 (P52952 125-210 R139K): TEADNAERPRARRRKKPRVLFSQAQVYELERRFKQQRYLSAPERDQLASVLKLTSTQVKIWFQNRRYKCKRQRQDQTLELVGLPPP
row,Sequence,binding signal
1,CCTCCGGA,"8.88 upbm affinity estimate (log intensity, higher = more binding, comparable within an allelic series)"
2,CTGGCCGA,"8.94 upbm affinity estimate (log intensity, higher = more binding, comparable within an allelic series)"
3,ACACTTAG,"12.6 upbm affinity estimate (log intensity, higher = more binding, comparable within an allelic series)"
4,AGCCCAGG,"8.68 upbm affinity estimate (log intensity, higher = more binding, comparable within an allelic series)"
5,AAGTGGCG,"12.2 upbm affinity estimate (log intensity, higher = more binding, comparable within an allelic series)"
6,ACACGTGT,"9.32 upbm affinity estimate (log intensity, higher = more binding, comparable within an allelic series)"
7,CAGCGTCC,"8.7 upbm affinity estimate (log intensity, higher = more binding, comparable within an allelic series)"
8,GTCCCAGA,"8.89 upbm affinity estimate (log intensity, higher = more binding, comparable within an allelic series)"
9,AAGTGGCC,"12.4 upbm affinity estimate (log intensity, higher = more binding, comparable within an allelic series)"
10,CGTTCCGC,"8.99 upbm affinity estimate (log intensity, higher = more binding, comparable within an allelic series)"
11,CCAGCAGC,"8.8 upbm affinity estimate (log intensity, higher = more binding, comparable within an allelic series)"
12,AAGTGGGT,"12.4 upbm affinity estimate (log intensity, higher = more binding, comparable within an allelic series)"
13,CACTTACC,"12.4 upbm affinity estimate (log intensity, higher = more binding, comparable within an allelic series)"
14,CTAAGTAC,"12.3 upbm affinity estimate (log intensity, higher = more binding, comparable within an allelic series)"
15,CGTCGGTC,"8.88 upbm affinity estimate (log intensity, higher = more binding, comparable within an allelic series)"
16,CAAGTGGG,"12.3 upbm affinity estimate (log intensity, higher = more binding, comparable within an allelic series)"
17,CCACGGCG,"8.49 upbm affinity estimate (log intensity, higher = more binding, comparable within an allelic series)"
18,CCGACGCA,"8.78 upbm affinity estimate (log intensity, higher = more binding, comparable within an allelic series)"
19,TAAGTGCA,"12.6 upbm affinity estimate (log intensity, higher = more binding, comparable within an allelic series)"
20,CTAAGTGC,"12.8 upbm affinity estimate (log intensity, higher = more binding, comparable within an allelic series)"

row,Sequence,binding signal
1,CGGTGGAG,"8.95 upbm affinity estimate (log intensity, higher = more binding, comparable within an allelic series)"
2,ACAATTAC,"10.9 upbm affinity estimate (log intensity, higher = more binding, comparable within an allelic series)"
3,CACTTAGG,"12.6 upbm affinity estimate (log intensity, higher = more binding, comparable within an allelic series)"
4,CACTTGTA,"12.5 upbm affinity estimate (log intensity, higher = more binding, comparable within an allelic series)"
5,CACACTTA,"12.5 upbm affinity estimate (log intensity, higher = more binding, comparable within an allelic series)"
6,GCACTTAC,"12.3 upbm affinity estimate (log intensity, higher = more binding, comparable within an allelic series)"
7,AAGTGCCT,"12.4 upbm affinity estimate (log intensity, higher = more binding, comparable within an allelic series)"
8,GCGCGTCC,"8.83 upbm affinity estimate (log intensity, higher = more binding, comparable within an allelic series)"
9,CGACTGGC,"8.66 upbm affinity estimate (log intensity, higher = more binding, comparable within an allelic series)"
10,CAGGTCGC,"9.22 upbm affinity estimate (log intensity, higher = more binding, comparable within an allelic series)"
11,GAAGTGGA,"11.7 upbm affinity estimate (log intensity, higher = more binding, comparable within an allelic series)"
12,ACTTAAGA,"12.3 upbm affinity estimate (log intensity, higher = more binding, comparable within an allelic series)"
13,ACTAAGTG,"12.3 upbm affinity estimate (log intensity, higher = more binding, comparable within an allelic series)"
14,AGTCCTTA,"11.3 upbm affinity estimate (log intensity, higher = more binding, comparable within an allelic series)"
15,AAGTGGGC,"12.4 upbm affinity estimate (log intensity, higher = more binding, comparable within an allelic series)"
16,AGCACTTG,"12.4 upbm affinity estimate (log intensity, higher = more binding, comparable within an allelic series)"
17,CCAGCAGG,"8.6 upbm affinity estimate (log intensity, higher = more binding, comparable within an allelic series)"
18,GCGGCCAC,"8.75 upbm affinity estimate (log intensity, higher = more binding, comparable within an allelic series)"
19,CGACCTCG,"9.01 upbm affinity estimate (log intensity, higher = more binding, comparable within an allelic series)"
